Assay results taken from ChEMBL document CHEMBL3988442, “University of Dundee, Small-Polar-MMV Screening Library” (2021).
The campaign covered roughly 48,000 compounds. About 13,000 (27%) showed an effect of 50% or more. The list shows a part of the results.

system: Wolbachia pipientis; assay: Anti-Wolbachia Cell-Based Screen; assay type: functional; set-up: scale not given: in the data most compounds retested in dose-response had high values; settings: 5 µM

SMILES | Percent Effect [%]
O=C(NCC1(O)CCOC1)NCC1(c2ccccc2Cl)CCC1 (stereo not given) | 17.28
CCNC(=O)c1ncn2c1CN(C)S(=O)(=O)c1ccccc1-2 | 6.974
Cc1cccc(C2CCCN2S(=O)(=O)N(C)C)n1 (stereo not given) | 98.12
O=C(Cc1ccccn1)N1CCC2(CC1)CN(c1ccccn1)CCO2 | 1.035
O=C(C1CCOCC1)N1C[C@@H]2C[C@@H](c3nc(C4CC4)cs3)O[C@@H]2C1.O=C(O)C(F)(F)F | 2.3
Cc1[nH]c2c(C)ccc(C)c2c1CC(=O)NCc1csc(N(C)C)n1 | -37.05
Cc1ccc(CC(=O)N(C)CC2(O)CCN(c3ccccn3)C2)s1 (stereo not given) | -7.019
COCC1CN(C(=O)c2cccc(C)n2)Cc2nccn2C1.O=C(O)C(F)(F)F (stereo not given) | -3.838
Clc1ccc(C2NCCc3cc4c(cc32)OCCO4)cc1 (stereo not given) | 60.9
CC/N=c1\nc(NCC)nc2n1C(O)(Nc1cccc(Cl)c1Cl)CS2 (stereo not given) | 212.9
Cc1nc[nH]c1C(=O)N1CCC2(CC1)CN(CCN(C)C)C(=O)O2 | 0.5324
Cc1ccc(N2CCCN(C(=O)CCc3nccs3)CC2)nn1 | 105.9
CCN1CCN(CCNC(=O)c2sc(C(C)C)nc2C)CC1 | 114.4
Fc1cnc(N2C[C@H]3CCC[C@@]3(COc3ccccn3)C2)nc1.O=C(O)C(F)(F)F.O=C(O)C(F)(F)F | -0.7444
CC(=O)N1CCC(C(=O)NC(C)c2cccc(OC(F)F)c2)CC1 (stereo not given) | 11.71
CCC[C@H]1CN(Cc2cscn2)C[C@@H]1NC(=O)C1(COC)CCC1 | 6.083
CCCc1cc(N2CCC(NCCc3ccc(O)cc3)CC2)nc(C)n1 | 19.96
CN(C)[C@@H]1CN(Cc2ccco2)C[C@@H]2CCCO[C@@H]21.O=C(O)C(F)(F)F.O=C(O)C(F)(F)F | 5.089
CCOc1ccc(C(=O)N(Cc2cnn(C)c2)C(C)C)cc1 | -5.805
COc1ccccc1OCc1cc(C(=O)N2CCN(C(C)=O)CC2)n[nH]1 | -25.23
N[C@H]1CN(C(=O)c2ccc(Cl)cc2F)C[C@@H]1C1CC1 | -16.98
CCOCC(=O)NCCc1nc(C2CC2)cc(C(F)(F)F)n1 | 130.2
Cc1cc(C2CCCN(C(=O)c3cccnc3)C2)ccn1 (stereo not given) | 84.57
COc1ccc2c(C)c(C(=O)NCC3CN(S(C)(=O)=O)CCO3)oc2c1 (stereo not given) | -45.67
CC(NC(=O)Nc1nnc(-c2ccccn2)s1)C(=O)OC(C)(C)C (stereo not given) | 4.269
CC(C)c1cnc(CN(C)C2CCN(CCc3ccncc3)C2)o1 (stereo not given) | -3.327
Cc1cccc(S(=O)(=O)N2Cc3nccn3CC(CN(C)C)C2)c1 (stereo not given) | 117.9

SMILES | Percent Effect [%]
COC(=O)c1ccc(S(=O)(=O)NC2CNC(=O)C2)cc1 (stereo not given) | 131
CS(=O)(=O)N1CCCC12CCN(Cc1nccs1)C2.O=C(O)C(F)(F)F (stereo not given) | -1.689
Cc1cn2nc(N3CCCN(Cc4noc(C)n4)CC3)sc2n1 | 4.27
CC(=O)N(C)CC(=O)NC1(c2ccc(F)cc2)CCCC1 | -10.47
COCc1ccccc1C(=O)N1CCN(C2=NCC(C)(C)S2)CC1 | -20.33
COc1ccc(CCNC(=O)NC2CC(=O)N(c3ccccc3)C2)cc1 (stereo not given) | 13.52
CN(C)C(=O)c1cc2c(nc1NCC1CC1)CCN(CC1CC1)CC2 | 87.77
CC(C)(CNC(=O)CCOc1cccc(F)c1)C(N)=O | -11.69
O=C1CC(c2ccc(C(=O)O)cc2)c2ncn(-c3ccc(Cl)cc3)c2N1 (stereo not given) | -3.148
Cc1cc(C)c(S(N)(=O)=O)cc1C(=O)NCC1Cc2ccccc2O1 (stereo not given) | -3.139
Cc1cnn(C2CCCN(C(=O)c3ccn(C)c(=O)c3)C2)c1 (stereo not given) | -5.065
O=C(NCCc1ccccc1)C1CCCN(c2ccc3nncn3n2)C1 (stereo not given) | 7.633
COc1ccc(CNC(=O)N2CCc3sccc3C2)cc1O | 11.16
O=C(NC1CCCC1)N1CCCCC1c1nc(C2CC2)no1 (stereo not given) | 105.7
Cc1ccc(-c2nnc(CN3CC(n4cc(C)cn4)C3)o2)cc1 | 13.03
Cc1nn(C)c2nc(O)cc(C(F)(F)C(F)(F)F)c12 | 1.264
CCOCC(=O)NC1(c2cccc(Cl)c2)CC1 | -6.24
COc1ccccc1N1CCC(CNC(=O)N(C)Cc2ccco2)C1 (stereo not given) | 0.07203
O=C(Cn1ccc(=O)cc1)NCc1ccc2sccc2c1 | -4.934
CCN(CC1CCCO1)C(=O)Nc1cccc(N2CCOCC2)c1 (stereo not given) | -20.72
Cc1nn(CC(=O)Nc2cccc(F)c2)c(N)c1C#N | -11.77
COc1cnc(N2CCC(Oc3ccccc3OC)(C(=O)O)CC2)nc1 | -8.18
CCn1c(CC2CCN(C(=O)C3CNCCO3)CC2)nn(C)c1=O (stereo not given) | -6.283
Cc1nc(N(C)CCCc2nccn2C)c2nc(C)oc2n1 | -2.669
CCOC[C@@H]1CC[C@H]2[C@H](CCN2C(=O)c2ccncc2F)O1 | 103.3
COC(=O)c1ccc(NC(C)c2ccc3c(c2)CC(=O)N3)nn1 (stereo not given) | 83.43
FC(F)(F)c1ccnc(N2CCCOCC2)c1 | 1.908

SMILES | Percent Effect [%]
CC(=O)NCC1CCN(C(=O)NCc2ccc3c(c2)OCCO3)CC1 | -6.191
CS(=O)(=O)Cc1cc(Cl)c2c(c1)OCCCO2 | 18.55
CCn1cc(CN2CCCC(CO)(CCc3ccccc3)C2)c(C)n1 (stereo not given) | -0.5849
CC(C)c1ncc(CN2CCCC2c2[nH]ncc2C(=O)N(C)C)cn1 (stereo not given) | 138.1
CCN(Cc1ccncc1)C(=O)c1cn(CCC2CCCCC2)nn1 | 4.586
CN(C)C(=O)COCc1nnc2n1CCN(Cc1ccoc1)C2.O=C(O)C(F)(F)F | -2.89
Cc1ccc(-c2nc(CNCC3CN(C)CCO3)co2)c(C)c1 (stereo not given) | 99.3
CC(=O)N[C@@H]1CN(S(=O)(=O)c2ccc(Cl)cc2)C[C@H]1O | 155.9
CCc1nccn1CCC(=O)N1CCOC(c2ccc(F)cc2)C1 (stereo not given) | 5.391
CN(C)C(C(=O)NC1(CO)CCCC1)c1ccc(F)cc1 (stereo not given) | -4.7
COCCN1C[C@@H]2CN(c3ncccn3)C[C@@H]2C1=O | 3.665
CCOCC1CN(S(C)(=O)=O)Cc2cnn(CC3CCOCC3)c21.O=C(O)C(F)(F)F (stereo not given) | -18.06
CCc1nccn1C1CCCN(C(=O)c2ccc(N(C)C)nn2)C1 (stereo not given) | 8.431
O=C(c1cnc2[nH]c(=O)[nH]c(=O)c2c1)N1CCCC1C1CCCC1 (stereo not given) | -0.6345
CC(C)Oc1ccc(C(=O)N2CCCSCC2CN(C)C)cc1 (stereo not given) | 112.1
Cc1nn(C)cc1C1=NS(=O)(=O)N(C)C(C(=O)Nc2ccc(Cl)cc2)=C1 | 140.7
O=C(O)C(F)(F)F.O=C1CC[C@H]2[C@H](CCN2c2ccccn2)N1CC1CCOCC1 | -16.88
CNC(=O)N1Cc2cc(F)ccc2C2(CCN(C)CC2)C1.Cl | 3.324
CC(=O)N1CCc2nc(-c3ccc(F)cc3)nc(NC(C)C)c2CC1 | 94.36
CSCC(C)(O)CNC(=O)c1cc(Br)ccc1Cl (stereo not given) | 7.074
COCCN(C)c1nc(-c2ccncc2)nc2c1CCN(C(C)=O)C2 | 5.956
Cc1cnc(CN2CCC(N(C)Cc3nnc(C4CC4)n3C)C2)cn1 (stereo not given) | -1.467
CC(C)COCC(NC(=O)c1cc[nH]n1)c1ccco1 (stereo not given) | 4.731
Cl.O=C(c1cccc(F)c1)N1CCCC1c1ncc2c(n1)CCNC2 (stereo not given) | 105.4
Cc1nc(C)n(CC2CCCN2Cc2nc(C3CC3)no2)n1 (stereo not given) | 2.651
O=C(C1CCCCC1)N1CCC2(COc3ncccc3S(=O)(=O)N2)C1 (stereo not given) | 116.2
Cc1noc(C)c1CN1CCOCC12CCN(c1cnccn1)CC2.O=C(O)C(F)(F)F | 82.98

SMILES | Percent Effect [%]
Cc1ccsc1[C@@H]1CCN(C(=O)CCOc2ccccc2)C[C@H]1O | -3.102
CC(C)N1CCc2c(CNC(=O)c3nccn3C)cncc2C1.Cl.Cl.Cl | 1.546
O=C(NCCC(=O)N1CCCc2ccccc21)c1c(O)cc(F)cc1F | 3.729
O=C(CC1CCCC1)NCCn1ccc(-c2ccccn2)n1 | -10.47
CCOCc1nc2c(c(NCCNC(C)=O)n1)CCN(C(C)=O)CC2 | 14.8
CCn1cc(CN2CC3CCCN3C[C@H]2C)c(C)n1 (stereo not given in full) | -10.13
CN1CC(c2ccccc2)C2(CCN(C(=O)c3ccc[nH]3)CC2)C1=O (stereo not given) | -2.349
N#CCc1ccc(OCC(=O)NS(=O)(=O)c2ccc(Cl)s2)cc1 | -0.9374
O=C(O)c1cccc(N2CCC(Oc3cccc(F)c3)CC2)n1 | 3.827
CCn1cnnc1C1CCN(C(=O)c2cccc(-n3cccc3)c2)CC1 | 173.7
CC(=O)N1CCN(CC(=O)NCCCN(C)c2ccccc2)CC1 | -6.128
CNc1cc(CCNC(=O)c2cccnc2)nc(-c2ccncc2)n1 | -9.73
CNc1cnc(CC2COCCN(CCOc3ccccc3)C2)cn1 (stereo not given) | 158.8
NC(=O)Nc1cccc(CNC(=O)CCCc2ccccc2)c1 | 3.307
CN(Cc1cnn(C)c1)S(=O)(=O)N1CCCCCC1 | 16.54
CS(=O)(=O)N1CC(c2nc[nH]n2)c2cc(C(=O)NC3CCCC3)ccc21 (stereo not given) | 0.6803
CN(C)C(=O)c1cccc(CNc2ccc(C#N)cn2)c1 | 29.09
CC(C)N(C(=O)Cn1c(-c2ccco2)cc2cccnc21)C(C)C.Cl | 129.4
CCc1ccc(CN2CCC(=O)N(CC3CC3)C(C(C)C)C2)nc1 (stereo not given) | -6.583
COc1cc(CNC2CCCc3c2cnn3C)cc(OC)c1.Cl (stereo not given) | 0.06204
Cc1ccc(-c2nc(CN3CCOC(c4ccccc4)C3)cs2)o1 (stereo not given) | 7.737
COc1ccc(Cl)cc1CS(=O)(=O)Cc1nc(C)no1 | 9.011
Cc1ccc(C(C(=O)O)N(C)CCN2CCOCC2)c(F)c1 (stereo not given) | -0.2175
CC(C)c1nn(C)c(N(C)C)c1CNCCC(=O)NC1CCCCC1 | 102.1
